Among all 39,000 compounds or so, about 3,300 (8.5%) were called active. The sample as a whole holds a higher share of actives than the screen did.

The subject of this experiment is HepG2. The experiment in a line: cytotoxicity call (relative viability < 0.9). The settings on record: 10 µM.
On to `COc1ccc(S(=O)(=O)N(C)C[C@@H]2Oc3ccc(NS(=O)(=O)c4cn(C)cn4)cc3C(=O)N([C@H](C)CO)C[C@@H]2C)cc1`, for which the cytotoxicity call is “inactive”.

For the molecule `CN(C)CCOC(=O)COc1ccc(Cl)cc1.Cl`, the cytotoxicity call is “inactive”.

Regarding `COC(=O)COc1nsnc1N1CCOCC1`, the cytotoxicity call was “inactive”.

Turning to `O=C(C[C@@H]1CC[C@H]2[C@@H](COC[C@@H](O)CN2CC2CCOCC2)O1)N1CCOCC1`, the cytotoxicity call is “inactive”.

Turning to `COc1ccc(NC(=O)Nc2ccc3c(c2)CC(=O)N([C@H](C)CO)C[C@@H](C)[C@@H](CN(C)Cc2ccc(-c4ccccc4)cc2)O3)cc1`, the cytotoxicity call is “active”.

Turning to `C=CC(C1=CC(=O)C(OC)=CC1=O)c1ccccc1` (stereo not drawn), the cytotoxicity call was “active”.

For the molecule `CCOC(=O)N1CCC(O)CC1`, the cytotoxicity call is “inactive”.

Turning to `CC(C)NC(=O)N[C@@H]1C=C[C@@H](CC(=O)NCCN2CCCC2)O[C@H]1CO`, the cytotoxicity call is “inactive”.

Consider `CN(C)CCCN1c2ccccc2Sc2ccc(Cl)cc21.Cl`, for which the cytotoxicity call was “active”.

`COc1ccc(CCNC(=O)[C@@]2(Cc3ccccc3I)c3ccccc3C(=O)N(Cc3ccccc3OC)[C@H]2c2ccc(CO)cc2)cc1`: the cytotoxicity call is “inactive”.

On to `C[C@@H]1CCCCO[C@@H](CN(C)Cc2ccc3c(c2)OCO3)[C@@H](C)CN([C@H](C)CO)C(=O)c2cc(NC(=O)Nc3ccc(F)cc3)ccc2O1`, for which the cytotoxicity call was “inactive”.

For `CC(=O)O[C@@H](C)C[N+](C)(C)C`, the cytotoxicity call was “inactive”.

`C=CC[C@H](CC(=O)N(CCO)Cc1ccccc1)C(=O)N[C@@H](COC(=O)[C@H](CC=C)CC(=O)OC(C)(C)C)Cc1c[nH]c2ccccc12`: the cytotoxicity call was “inactive”.

`Cc1cc2nc3c(=O)[nH]c(=O)nc-3n(C[C@@H](O)[C@@H](O)[C@@H](O)CO)c2cc1C`: the cytotoxicity call is “inactive”.

Consider `CC(C)N=c1cc2n(-c3ccc(Cl)cc3)c3ccccc3nc-2cc1Nc1ccc(Cl)cc1`, for which the cytotoxicity call is “active”.

Turning to `Cc1noc(C)c1S(=O)(=O)Nc1ccc2c(c1)C(=O)N([C@@H](C)CO)C[C@@H](C)[C@@H](CN(C)C(=O)Nc1cccc3ccccc13)OCCCC[C@@H](C)O2`, the cytotoxicity call is “active”.

Regarding `CN(C)CCNC(=O)[C@H]1CN(Cc2cnn(C)c2)Cc2ccnn2C1`, the cytotoxicity call was “inactive”.

`C=C(C)[C@]1(O)OC(=O)C=C1OC`: the cytotoxicity call was “inactive”.

Take `COc1ccc(S(=O)(=O)N(C)C[C@@H]2OCCCC[C@H](C)Oc3ccc(NC(=O)NC4CCCCC4)cc3C(=O)N([C@H](C)CO)C[C@@H]2C)cc1`: the cytotoxicity call was “inactive”.

For `C[C@H]1CCCCO[C@@H](CN(C)Cc2ccccc2)[C@@H](C)CN([C@@H](C)CO)C(=O)c2cc(NC(=O)Nc3ccc(F)cc3)ccc2O1`, the cytotoxicity call was “active”.

For `COc1ccc(S(=O)(=O)N(C)C[C@@H]2Oc3ccc(NS(=O)(=O)c4c(C)noc4C)cc3CC(=O)N([C@H](C)CO)C[C@@H]2C)cc1`, the cytotoxicity call was “inactive”.

On to `C[C@H](CO)N1C[C@H](C)[C@@H](CN(C)Cc2ccc3c(c2)OCO3)OCCCC[C@H](C)Oc2ccc(NC(=O)C3CCCCC3)cc2C1=O`, for which the cytotoxicity call is “inactive”.

As to `C/C=C/c1ccc2c(c1)O[C@@H](CN(C)C(=O)c1ccc3c(c1)OCO3)[C@H](C)CN([C@H](C)CO)S2(=O)=O`, the cytotoxicity call is “inactive”.

With `NNc1ccc2nncn2n1`, the cytotoxicity call was “inactive”.

Turning to `O=C1N[C@@H](CC(=O)N2CCN(CCc3ccncc3)CC2)C(=O)Nc2ccccc21`, the cytotoxicity call was “inactive”.

As to `C[C@@H]1CN([C@H](C)CO)C(=O)CCCn2cc(nn2)CO[C@H]1CN(C)S(=O)(=O)c1ccc(Cl)cc1`, the cytotoxicity call is “inactive”.

With `COc1ccc(NC(=O)N(C)C[C@@H]2Oc3ccc(NS(C)(=O)=O)cc3C(=O)N([C@H](C)CO)C[C@H]2C)cc1`, the cytotoxicity call was “inactive”.

Regarding `COCC(=O)N1CC[C@]2(CC1)CN(Cc1ccc3c(c1)OCO3)[C@@H](CO)c1c2c2ccc(cc2n1C)OC`, the cytotoxicity call was “inactive”.

In the case of `COC(=O)[C@H](Cc1ccc(-n2cc(-c3ccc(C(=O)NO)s3)nn2)cc1)N1CC2=C[C@H]([C@@H](O)Cc3ccccc3)n3c(=O)n(C)c(=O)n3[C@@H]2[C@@H](C2CC2)O1`, the cytotoxicity call was “inactive”.

Consider `Cc1ccc(S(=O)(=O)c2c[nH]c(=O)[nH]2)cc1`, for which the cytotoxicity call is “inactive”.

`O=C(Nc1cc(Cl)ccc1Cl)c1cc(Br)ccc1NS(=O)(=O)c1ccc(Cl)c([N+](=O)[O-])c1`: the cytotoxicity call was “active”.

Turning to `C[C@@H]1CCCCO[C@H](CN(C)Cc2ccc(Cl)c(Cl)c2)[C@H](C)CN([C@@H](C)CO)C(=O)c2cc(NC(=O)C3CCCCC3)ccc2O1`, the cytotoxicity call is “inactive”.

On to `COc1ccc(NC(=O)Nc2ccc3c(c2)C(=O)N([C@@H](C)CO)C[C@H](C)[C@@H](CN(C)Cc2ccc(-c4ccccc4)cc2)O3)cc1`, for which the cytotoxicity call is “inactive”.

In the case of `C[C@@H]1CCCCO[C@@H](CN(C)S(=O)(=O)c2ccccc2)[C@H](C)CN([C@H](C)CO)C(=O)c2cc(NS(C)(=O)=O)ccc2O1`, the cytotoxicity call is “inactive”.

With `C[C@H]1CN([C@@H](C)CO)C(=O)Cc2cc(NC(=O)Nc3cccc4ccccc34)ccc2O[C@@H]1CN(C)Cc1ccc2c(c1)OCO2`, the cytotoxicity call was “inactive”.

As for `C[C@@H]1CCCCO[C@H](CN(C)S(=O)(=O)c2ccccc2)[C@@H](C)CN([C@H](C)CO)C(=O)c2cc(NC(=O)Nc3ccccc3)ccc2O1`, the cytotoxicity call is “inactive”.

Take `COc1cccc(-c2cnc3c(c2)C(=O)N([C@H](C)CO)C[C@H](C)[C@H](CN(C)S(=O)(=O)c2ccccc2)O3)c1`: the cytotoxicity call was “active”.

`CO[C@H]1CN(C)C(=O)c2cc(NC(=O)Nc3ccccc3)ccc2OC[C@@H](C)N(C(=O)CN(C)C)C[C@H]1C`: the cytotoxicity call is “inactive”.

Values taken from the antibiotic and cytotoxicity screens of Wong et al. (2023).
